104 compounds from ChEMBL document CHEMBL3988442, “University of Dundee, Small-Polar-MMV Screening Library” (2021) can be followed below.

The whole screen tested about 48,000 compounds, of which about 13,000 (27%) showed an effect of 50% or more. The list shows a part of the results.

The subject of this test is Wolbachia pipientis. Briefly: Anti-Wolbachia Cell-Based Screen. It is filed as functional. Details: scale not given: in the data most compounds retested in dose-response had high values. To be noted: 5 µM.
On to `O=C(CN(Cc1ccco1)C1CC1)Nc1ccc(Br)cn1`, for which the “Percent Effect” value is given as 5.807%.
For `CN1CCN(C(=O)CCn2nnc3ccccc32)CC(C(N)=O)C1` (centres undefined) the value was 138.2%; for `c1ccc(-c2nnc([C@H]3CCN(C4CCC4)C3)o2)cc1`, -5.137%.
Consider `COc1ncccc1CNC(=O)N1CCC(CN2CCOCC2)CC1`, for which the “Percent Effect” value was determined as -11.8%.
With `Cn1cccc1C(O)CNS(=O)(=O)c1ccccc1F` (centres undefined) the figure was -11.88%; with `CCC[C@H]1CN(CCS(C)(=O)=O)C[C@@H]1NC(=O)c1ccccn1`, 20.97%; with `CN(C)Cc1nnc2n1CCN(c1cnccn1)CC2.O=C(O)C(F)(F)F`, -7.956%.
For `O=C(NCc1ccccc1)[C@@H]1Cc2[nH]cnc2CN1CC1CC1` the value was 2.59%; for `CCc1ccc(C(=O)N2CCCn3nnc(Cn4cccn4)c3C2)cc1`, 1.938%; for `Cc1cccc(CNC[C@H]2Cn3cc(-c4ccccc4)nc3CO2)n1`, -23.05%.
For `Cc1ccc(C)c(CC(=O)NC2CCCS(=O)(=O)C2)c1` (centres undefined), the “Percent Effect” value is given as -8.397%.
For `Cn1cc(C(=O)N2CCCN(c3cccnn3)CC2)c2ccccc21` the value was -6.467%; for `Cn1nccc1C(=O)N1CCCN(CCCc2ccccc2)CC1`, -12.37%; for `CCC(=O)N1CCC2(CC1)CC(CC(=O)N(C)C)c1ccc(F)cc12` (centres undefined), 103%.
For `CS(=O)(=O)N1CCC(Oc2ccc(C(=O)N3CCSCC3)cc2Cl)CC1` the value was 7.501%.
For `Cc1[nH]nc2ncc(C(=O)N3CCN(CC(C)C)CC3)cc12` the value was 0.1242%; for `N#Cc1ccc(F)c(CNC(=O)NCCC(=O)NC2CCCC2)c1`, 6.795%; for `CC(O)CCN(C)S(=O)(=O)Cc1ccc(Cl)c(Cl)c1` (centres undefined), 3.883%.
With `CC(C)NC(=O)[C@@H]1C[C@@H](N)CN1C(=O)c1cc2c([nH]c1=O)CCCC2`, the “Percent Effect” value is 7.662%.
For `COCCNC(=O)CN1CC=C(n2c(C)nc(=O)c3ccccc32)CC1` the value was 80.87%; for `CCC(Nc1nc(C2CCCC2)nc2c1cnn2C)c1ccncc1` (centres undefined), 11.81%.
With `COc1cccc(N2CCN(Cc3cccc(CCN)c3)CC2=O)c1` the figure was 112.7%; with `CO[C@H]1CC[C@H]2[C@H]1OCCN2C(=O)C1=CCCC1`, 2.583%.
With `Cc1nc[nH]c1-c1nc2cc(S(=O)(=O)N3CCCC3)ccc2n1C` the figure was -21.22%; with `Cc1cnn(CC2CCCN2C(=O)c2cc3ccccc3c(=O)[nH]2)c1` (centres undefined), 122.8%.
`CCc1cnc(C)nc1NC(CC)c1cnn(C)c1` (centres undefined): the “Percent Effect” value is -1.737%.
For `O=C(NCCc1cccnc1)NCCc1cccs1` the value was -0.2291%; for `COC(=O)c1cccc(C2CNCCN2C(C)=O)c1` (centres undefined), 103.9%; for `Cc1ccc2nc(NCCN3CCOCC3)n(C)c(=O)c2c1`, 2.729%.
With `Cc1nn(C)c(C)c1C1CCCN1C(=O)c1ccc(Cl)o1` (centres undefined) the figure was -7.187%; with `CSCc1noc(Cn2ccc3ccccc3c2=O)n1`, 6.504%; with `CCOCC(=O)N1C[C@H]2CC[C@@H]1CN(C(=O)c1ccncc1)C2`, -0.6982%.
For the compound `OC1(CN2CCCC2)CCCN(c2ncnc3[nH]cnc23)C1` (centres undefined), the “Percent Effect” value was -10.69%.
For `CCS(=O)(=O)N1CC[C@H]2C(=O)N(Cc3cccnc3)CCO[C@H]2C1.O=C(O)C(F)(F)F` the value was -12.91%.
On to `CC(C)c1nc(C2CCCN2c2cnc3cc(F)c(F)cc3n2)no1` (centres undefined), for which the “Percent Effect” value amounted to 4.6%.
With `O=C(CCn1cccn1)NCC(c1cccs1)N1CCCC1` (centres undefined) the figure was -57.56%; with `COc1ccc2nc(O)c(CN(C)Cc3ncc[nH]3)cc2c1`, -3.339%; with `COc1cc(Cl)cc(CN2CCCC(N3CCOCC3)C2)c1OC` (centres undefined), 106.9%.
With `CCc1nnsc1C(=O)N1CCCN(Cc2nccn2C)CC1` the figure was -3.239%.
For `CN1CCN(CCc2ncnn2-c2ccc3c(c2)OCO3)CC1` the value was -0.8313%; for `Cc1cccc(CN2CCc3onc(Cn4cccc4)c3C2)n1.O=C(O)C(F)(F)F`, 93.67%.
As for `O=C(O)C(F)(F)F.O=C(O)C(F)(F)F.O=C(O)[C@]12CCCN(Cc3ccncc3)C[C@H]1CN(c1ncccn1)C2`, the “Percent Effect” value is 1.194%.
With `O=C(Nc1ccc(Cl)cn1)C1CCN(CCc2ccccn2)CC1`, the “Percent Effect” value came out at 5.331%.
For `COC(=O)c1ccc2c(-c3ccnc(N[C@@H](C)CO)n3)c[nH]c2c1` the value was 96.47%.
With `CN(CCc1ccccc1)C1CCCN(Cc2nccn2C)C1` (centres undefined) the figure was -2.668%.
For `CC(C)c1cc(C(=O)N(C)C(C)c2nccs2)no1` (centres undefined) the value was -2.417%; for `CCNc1ncc(C(=O)NCc2csc(-c3ncccn3)n2)cn1`, -30.13%.
`CCOC(=O)CCCc1ccc2c(c1)CC(=O)N2`: the “Percent Effect” value is 6.435%.
Consider `COc1ccccc1C(=O)N1CC(=O)N(C2CCCCC2)CC(O)C1` (centres undefined), for which the “Percent Effect” value came out at 104.3%.
For `CC(C)C1Nc2ccccc2C(=O)N1CC(=O)Nc1nc2c(s1)CCC2` (centres undefined) the value was 128.1%.
In the case of `Cc1ccc(C(=O)NCC(c2cnn(C)c2)N(C)C)c(O)c1` (centres undefined), the “Percent Effect” value is recorded as 194.8%.
For `CC(C)N(CC(N)=O)CC(=O)NCCc1c(F)cccc1F` the value was 4.922%; for `Cc1nnc(N2CCC(CCN(C)C)CC2)c(C#N)c1C`, 18.81%.
On to `CC(C)c1cc2c(O)nc(CSCC(=O)NCc3ccccn3)nc2s1`, for which the “Percent Effect” value is recorded as -13.17%.
In the case of `COC(=O)c1cccn1C1CCN(Cc2cccc(C(N)=O)c2)CC1`, the “Percent Effect” value is on record as 132.6%.
For `O=C1C(Sc2cnn[nH]2)CCCN1c1ccccc1F` (centres undefined) the value was -1.507%; for `CCCNC(=O)N1CCCC2(CCC(=O)N(CCc3c[nH]cn3)C2)C1` (centres undefined), 12.8%; for `CC(C)N1CCN2C(=O)N(C3CCCCC3)C[C@H]2C1`, 0.5796%.
With `CCCc1nncn1-c1cc(OC)ccc1OC` the figure was -4.578%.
For `NC(=O)c1cc(C2CCCN(Cc3ccc4c(c3)OCCO4)C2)n[nH]1` (centres undefined) the value was 95.83%; for `CC(C)N(CCNC(=O)c1ccc(S(=O)(=O)NC2CC2)cc1)C(C)C`, -4.232%.
In the case of `CC(C)NS(=O)(=O)c1cc(C(=O)O)cc(-c2ccccc2C#N)c1`, the “Percent Effect” value is 4.012%.
With `COc1ccc(NC(=O)C2OC(c3cccs3)=NN2C(C)=O)cc1OC` (centres undefined) the figure was 133.2%; with `CN(C)CCCN(C)C1CCN(c2cccc(-c3cscn3)c2)CC1`, 6.682%.
Turning to `Cc1noc(C(C)C)c1C(=O)NCc1cccnc1`, the “Percent Effect” value amounted to 107.3%.
For `Cl.O=C(C1CC1)N1CCC2(CC1)CNc1ccc(F)cc12`, the “Percent Effect” value worked out at -2.948%.
With `Cc1nc(CN2Cc3nccn3CC(CN3CCCC3)C2)cs1.O=C(O)C(F)(F)F.O=C(O)C(F)(F)F` (centres undefined), the “Percent Effect” value worked out at -3.569%.
For `Cc1ccc(C(=O)N2CCC3(CCC(C(=O)NCC4CC4)O3)CC2)o1` (centres undefined) the value was 101.4%.
For `Cc1ccc(CNC2(Cc3cc(-c4cccc(O)c4)on3)COC2)o1` the value was -8.459%; for `Cc1noc([C@@]23CCO[C@@H]2CCN(C(=O)c2cc(C)c(C)s2)C3)n1`, 6.303%; for `CCc1nc(CN(CC(N)=O)C(C)C)cs1`, -5.873%.
Turning to `Cc1nc(Cn2cnc3c(c(Br)nn3C)c2=O)cs1`, the “Percent Effect” value turned out to be -1.874%.
For the compound `Cc1nn(C)c(C)c1C1CCCN1Cc1nc(C2CC2)no1` (centres undefined), the “Percent Effect” value is reported as -2.837%.
For `Cc1cc(=O)n(CCNS(=O)(=O)c2cccc(C(F)(F)F)c2)cn1` the value was 121.6%; for `CCn1cc(NC(=O)CN2CCC(Oc3ccc(F)cc3)CC2)c(C)n1.Cl`, 113.2%.
With `Cn1cnnc1C1CCCN(C(=O)c2cc3ccccc3[nH]2)C1` (centres undefined) the figure was 124.8%; with `Cc1ccccc1N1CCCN(C(=O)c2nn(C)cc2Cl)CC1`, 7.51%.
Turning to `NCC(=O)N1CCC(c2cccc(Oc3ccccc3)n2)CC1`, the “Percent Effect” value is 130.3%.
For `COCc1nnc(NC(=O)CN2C(=O)c3ccccc3NC2C(C)C)s1` (centres undefined) the value was 107.7%; for `O=S(=O)(NCC1CCN(c2ccccn2)CC1)c1ccccc1F`, -4.881%; for `Cc1cccc(CN2CCCC3(CCN(c4cccnc4)C3=O)C2)n1` (centres undefined), -4.562%.
Consider `COCCN1CCCC2(CCN(c3nc(C)nc4ccsc34)C2)C1=O` (centres undefined), for which the “Percent Effect” value is on record as -7.564%.
With `CC(C)[C@H]1CN(Cc2ccncc2)C[C@@H]1NC(=O)C1(C#N)CCOCC1` the figure was 101.3%.
For `CCNC(=O)N1CCN(c2nc3ccccc3n2C)CC1` the value was 113.5%; for `Cc1ncsc1CCN(C)C(=O)CN1CCCCC1=O`, 17.08%.
For `Cl.O=C(CN1CCC[C@@H]1C(=O)O)NCCOc1cccc(C(F)(F)F)c1` the value was -3.641%.
Turning to `Cc1ccnc(N2CCN(C3CCS(=O)(=O)C3)CC2)n1` (centres undefined), the “Percent Effect” value is 0.9659%.
As for `COCCOC(=O)N1CCN2C[C@@H](CO)[C@H](c3ccccc3)[C@H]2C1`, the “Percent Effect” value was 99.06%.
As to `CC(C)(Oc1ccc(C(N)=O)cc1)C(=O)N(CCC#N)C1CC1`, the “Percent Effect” value was 118.6%.
With `O=S(=O)(C1CC1)N1CCn2c(Cn3cccn3)cnc2C1` the figure was 7.108%.
With `CCn1c(CN(C)CC(F)(F)F)nc2c(F)cccc21`, the “Percent Effect” value is listed as -13.63%.
With `CC(C)c1n[nH]c(C2CN(C(=O)C3=COCC3)CCO2)n1` (centres undefined) the figure was -4.984%; with `c1cncc(-c2ccnn2CN2CCC3(CC2)OCCO3)c1`, -11.32%; with `Cc1cccc2c1cnn2CCCNC(=O)C(C)C`, -3.766%.
With `CCS(=O)(=O)N1CCC(c2nnc(C(F)(F)F)o2)CC1` the figure was -1.552%; with `CC(C)c1ncc(CN2C[C@@H](CN3CCCN(C)CC3)[C@@H](CO)C2)cn1`, -6.838%; with `CC(C)Cn1[nH]cc/c1=N\C(=O)CN1CCOC(Cn2cccn2)C1` (centres undefined), 19.87%.
For `CNC(=O)CN1CCC2(CCCN(CC3CCOC3)C2)CC1.O=C(O)C(F)(F)F.O=C(O)C(F)(F)F` (centres undefined) the value was 105.4%; for `N#Cc1cc(NC(=O)c2ccsc2)ccc1N1CCC(O)CC1`, -1.175%; for `Cc1ccc(CN2C[C@H](OCC3CCOCC3)[C@H]3COC[C@H]32)o1.O=C(O)C(F)(F)F`, 113.3%.
In the case of `C/C(=C/c1ccccc1)CNCc1cccc(C(N)=O)c1`, the “Percent Effect” value is listed as -6.417%.
With `COCC1COCCC12CCN(C(=O)CCc1ccccc1)CC2` (centres undefined) the figure was -6.521%.
As to `CC(C)c1cc(C(=O)N2CCN(c3ccc(F)c(Cl)c3)CC2)n(C)n1`, the “Percent Effect” value is listed as -4.845%.
With `CC1CCCCN1CCNC(=O)c1ccccc1N1CCOCC1` (centres undefined) the figure was 19.03%.
